# Screens from PubChem BioAssay.
# NS1 inh = blocks influenza NS1 protein function; AID 2326; actives 0.4% (n = 270,000); Potency, µM (doses to about 46.1 µM), for the others: at the top dose activity, positive = more growth; calls by dose curve; also: actives are rising curves; nearly all actives have a fitted effect of over 50% in size
#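 OD600 was taken as the measure of yeast growth restored by compound in an NS1-expressing S. cerevisiae strain. Cells had been washed out of glucose medium and diluted 1:100 into galactose -URA medium, pH 6.0.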
# AMA1-RON2 inh = inhibitors of Plasmodium falciparum AMA1-RON2 interaction | actives 0.2% (n = 360,000) | Potency, µM (top dose mostly 58.2 µM), without a hit: at the top dose activity change, negative = inhibition, hits mostly inhibitors | AlphaScreen AMA1-biotinylated RON2 peptide binding;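 also: 0% = vehicle wells and -100% = peptide control; nearly all actives have a fitted effect of over 45% in size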
#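 AMA1 (3D7) with his tag at 25 nM final met compounds first, then biotinylated RON2 peptide at 25 nM; detection used donor plus acceptor beads, 10 µg/mL apiece, read by AlphaScreen after 30 min at room temperature.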
# Pf growth 96h = P. falciparum growth inhibition at 96 hour, primary screen for plastid delayed-death inhibitors. P. falciparum luciferase reporter growth, 96 h. Potency, µM (doses to about 28.7 µM), for inactives: at the top dose activity change, negative = inhibition, actives largely listed as inhibitors. actives 6.9% (n = 320,000); also: % is scaled to controls: 0 for no effect and ±100 for the full control effect
#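 P. falciparum expressing integrated firefly luciferase grown in erythrocytes (2% hematocrit, 0.05% parasitemia final) with compounds for 96 hours at 37 C, 5% CO2. Growth inhibition read as loss of luminescence after adding luciferase detection reagent.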
# Pf growth 48h = P. falciparum growth inhibition at 48 hours (one generation); P. falciparum luciferase growth in erythrocytes, 48 h; Potency, µM (series often up to 28.7 µM), inactives show at the top dose activity change, negative = inhibition, actives largely listed as inhibitors; actives 5.9% (n = 310,000); AID 504832; also: % is scaled to controls: 0 for no effect and ±100 for the full control effect
#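 Erythrocytes infected with P. falciparum carrying an integrated firefly luciferase reporter (2% hematocrit, 0.1% parasitemia final) were exposed to compounds in RPMI 1640 with 0.5% Albumax at 37 C, 5% CO2. Growth inhibition was scored as reduced luminescence.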
# SARS PLpro yeast = inhibitors of SARS-CoV papain-like protease in yeast. actives 0.19% (n = 330,000). S. cerevisiae expressing SARS-CoV PLpro, growth rescue. AID 485353. Potency, µM (top dose mostly 32.9 µM), for inactives: top-dose activity, positive = growth rescue, actives largely listed as activators; calls by dose curve; also: 0% is about no effect; nearly all actives have a fitted effect of over 55% in size
# HCV inh = blocks hepatitis C virus. Huh7.5.1 HCVcc-Cre infection, luciferase reporter, 44 h. Potency, µM (doses to about 41.8 µM), for inactives: top-dose activity change, negative = inhibition, hits mostly inhibitors. actives 3.4% (n = 340,000); also: % is scaled to controls: 0 for no effect and ±100 for the full control effect
#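 After 44 h co-culture of compound, cells and HCVcc-Cre (~0.5 moi), substrate is added for 15 min at room temperature and luciferase measured over 15 sec. Cells were seeded at 1,000/well and pre-cultured 4 h.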
# An asterisk follows results filed as active; ? = inconclusive; . = not tested or not shown; ! = not active in a repeat; [ ] = another dose, or the depositor's remark. Compounds with a hit are over-represented: about 12% of the library has one in this group of screens. Unless noted, calls follow the shape of the dose curve; as a rule, active = well fitted curve in the direction sought with a large enough effect; inconclusive = small, poorly fitted or top-dose-only effect, or another doubt; inactive = no such curve, though single readings can be large; an effect the other way counts as inactive or inconclusive. Potency is read from the fitted curve at half-maximal effect.
SMILES,NS1 inh,AMA1-RON2 inh,Pf growth 96h,Pf growth 48h,SARS PLpro yeast,HCV inh
Cc1ccccc1Nc1c(-c2ccccn2)nc2ccccn12,.,-79%,-17%,2.6µM*,-25%,?
Cc1ccsc1C1C=C(c2cccc(Br)c2)Nc2ncnn21 (configuration not stated),-41%,-1%,12µM*,0%,-1%,-23%
COc1cc(-c2ccc(NC(=O)NC3CC3)c(OC)c2)ccc1NC(=O)NC1CC1,5%,.,?,?,-1%,.
CSCCC(NC(=O)c1ccccc1)C(=O)N1CCN(C(c2ccccc2)c2ccccc2)CC1 (configuration not stated),-9%,-17%,1.9µM*,?,0%,13µM*
Cc1ccc(F)cc1CNC(=O)C1CCC(=O)N(CCCN2CCCC2=O)C1 (configuration not stated),2%,10%,9%,-1%,-5%,15%
c1ccc(-n2cc(CN3CCC(N4CCOCC4)CC3)c(-c3ccc4c(c3)OCO4)n2)cc1,1%,6%,?,?,0%,-12%
S=C1NC(c2ccccc2)=CC(c2ccccc2)N1 (configuration not stated),7%,29%,?,10µM*,21%,-15%
O=[N+]([O-])c1ccc(C[n+]2cccc3ccccc32)cc1,.,2%,?,10µM*,-5%,8%
O=c1onc(-c2ccc(Cl)cc2Cl)n1-c1cccnc1,0%,13%,50%,49%,1%,11%
COc1cc2ccccc2cc1C(=O)Nc1ccc(N2CCN(C)CC2)cc1,-12%,-20%,.,?,-12%,13µM*
Cc1nnc2sc(-c3ccc(N(C)C)cc3)nn2c1=O,6%,3%,10µM*,28%,-4%,4%
COC(=O)C1=C(c2cccc(OCc3ccccc3)c2)C[C@@H]2CC[C@H]1N2C(=O)NCc1ccccc1OC,.,10%,?,7.4µM*,-4%,?
Cc1ccc(-n2nc3cc(C)c(NC(=S)NC(=O)/C=C/c4ccco4)cc3n2)cc1,?,-9%[2.32 µM],-18%,117%,11%,?
CNCCc1ccccc1,8%,.,-26%,2%,1%,.
COc1ccc(CCNC(=O)COc2nsnc2N2CCOCC2)cc1OC,1%,-16%,?,1.9µM*,-1%,11%
Cc1cccn2c(=O)c3cc(C(=O)NCc4ccco4)c(=N)n(CCOCCO)c3nc12,-48%,-14%,?,1.5µM*,2%,-11%
CC(=O)Oc1ccc(OC(C)=O)c2c1CC1(C)OC1(C)C2 (configuration not stated),.,-9%,.,.,.,.
CN1C(=O)C(=Cc2ccccc2OCc2ccc(Cl)cc2)C(=O)N(C)C1=O,4%,4%,1µM*,29%,-5%,11%
COc1cccc(C2=CC(c3ccc(C)cc3)n3ncnc3N2)c1 (configuration not stated),-16%,.,46%,?,-2%,.
COc1cc(C(=O)Nc2cccc(-n3cnnn3)c2)cc(Cl)c1OC,7%,0%,?,9.3µM*,-2%,?
Cc1ccc(S(=O)(=O)N2CCN(C(=O)C3CSC4(C)CCC(=O)N34)CC2)cc1C (configuration not stated),.,-16%,2%,-14%,-1%,7%
Fc1ccc(-c2ccnc3nc(N4CCOCC4)nn23)cc1,3%,-2%,?,28%,-3%,11%
NS(=O)(=O)c1ccc(N/N=C/c2cn(-c3ccccc3)nc2-c2cccs2)cc1,?,-14%,0.066µM*,0.19µM*,-22%,1.8µM*
COC(=O)N/N=C/c1cc(Br)ccc1O,-2%,62%,?,0%,0%,-3%
CN(C)C(=O)c1sccc1Oc1ccc(F)cc1[N+](=O)[O-],.,14%,5%,15%,0%,6%
SMILES,NS1 inh,AMA1-RON2 inh,Pf growth 96h,Pf growth 48h,SARS PLpro yeast,HCV inh
COc1ccc(S(=O)(=O)NC2CC3CCC2C3)cc1 (configuration not stated),-107%,-4%,8.3µM*,8%,-15%,9%
Cc1ccccc1/C=C/c1cccc[n+]1C,3%,-3%,?,4.7µM*,-4%,6.3µM*
NC(=O)N/N=C/c1c(Sc2nnnn2-c2ccccc2)nc2ccccn2c1=O,2%,15%,?,4.7µM*,-1%,?
Cc1ccc(NCC(=O)c2ccccc2)cc1Cl,-16%,0%,?,?,-16%,-4%
COc1ccc(OC)c(NC(=O)CSc2nnc(Cc3cccn3C)n2CCc2ccccc2)c1,-6%,-29%,12µM*,5.2µM*,-5%,.
CC(=O)Nc1ccc(NC(=O)c2cc(-n3cnnc3)ccc2Cl)cc1,4%,-4%,11%,10%,-1%,-15%
Cc1ccc(C)c(S(=O)(=O)N2CCC(c3nc4c(nnn4Cc4ccc(F)cc4)c(=O)[nH]3)CC2)c1,?,1%,68%,?,1%,8%
Cc1ccc(S(=O)(=O)N2CCCCC2)cc1NC(=O)CNC(C)c1ccc(Cl)c(Cl)c1 (configuration not stated),.,4%,?,?,1%,8.9µM*
Cc1cc(NC(=O)CSc2nc(C(C)C)nc3c2c(=O)n(C)c(=O)n3C)no1,4%,3%,?,?,-2%,5%
Cc1cccc(N(C(=O)CCC(=O)Nc2cccnc2)C(C(=O)NC2CCCC2)c2ccncc2)c1 (configuration not stated),-3%,2%,12µM*,?,14%,10%
c1ccc(C[n+]2cccc(-c3cc4ccccc4[nH]3)c2)cc1,-6%,.,.,.,.,.
Cc1nn(C)cc1NC(=O)c1cc2nc(-c3ccco3)cc(C(F)(F)F)n2n1,-1%,-6%,17%,13%,1%,?
Cc1ccc(C(=O)NNC(=O)c2n[nH]c(=O)c3ccccc23)cc1C,.,24%,95%,33%,-1%,-3%
COc1ccc2c(C)cc(SCC(=O)c3ccc4c(c3)OCO4)nc2c1,-11%,9%,?,?,6%,10µM*
CCCC(=O)Nc1nc(-c2ccc(Cl)s2)cs1,.,3%,115%,50%,-4%,?
Cc1ccc(S(=O)(=O)Oc2ccccc2C=C2C(=O)N(C)C(=O)N(C)C2=O)cc1,-12%,-11%,12µM*,-13%,-10%,0%
